Data as given in PubChem BioAssay AID1159580 (chemical genetic matrix, 2015).
“And” between values parts separate entries of the source, which are not always exact repeats. Equal values may be shown once. Hit rate of the full screen: of about 5,500 compounds, about 2,000 (36%) were called active. About 18% were inconclusive and are not listed. Cut-off read from the data, not from the text of the source: active = normalized growth mostly below about 0.91 (no sharp cut-off); inconclusive = no clear call, values can overlap the other calls; inactive = mostly above about 0.92. The list shows a part of the results.

Assay: chemical genetic growth profiling, strain panel (AID 1159580);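 note: tested at 20 µM; growth read once vehicle control cultures reached saturation at 30 °C; 1 = growth at the plate median or of vehicle wells; lower values mean less growth of the strain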
Conditions: S. cerevisiae deletion strains, growth OD

Measured: normalized growth

COc1ccc(-c2cc(=O)c3c(O)cc(O[C@@H]4O[C@H](CO[C@H]5O[C@H](C)[C@@H](O)[C@H](O)[C@@H]5O)[C@@H](O)[C@H](O)[C@H]4O)cc3o2)cc1O
inactive: locus YAL021C, strain ccr4, active compounds read low 1.01 | locus YAL026C, strain drs2, active compounds read low 1.05 | locus YAL030W, strain snc1, active compounds read low 1.02 | locus YBL061C, strain skt5, active compounds read low 1.02 | locus YBR009C, strain hhf1, active compounds read low 1.01 | locus YBR021W, strain FUR4, active compounds read low 1.03 | locus YBR023C, strain chs3, active compounds read low 1.01 | locus YBR171W, strain sec66, active compounds read low 1.02 | locus YBR229C, strain ROT2, active compounds read low 0.994 | locus YBR231C, strain swc5, active compounds read low 1.02 | locus YBR279W, strain paf1, active compounds read low 1.01 | locus YCL011C, strain gbp2, active compounds read low 1.01 | locus YCL016C, strain dcc1, active compounds read low 1.02 | locus YCL029C, strain bik1, active compounds read low 0.986 | locus YCL061C, strain MRC1, active compounds read low 1.01 | locus YCL069W, strain vba3, active compounds read low 1.03 | locus YCR088W, strain abp1, active compounds read low 1.01 | locus YDL005C, strain med2, active compounds read low 1.02 | locus YDL035C, strain GPR1, active compounds read low 0.983 | locus YDL040C, strain nat1, active compounds read low 1 | locus YDL074C, strain BRE1, active compounds read low 1.02 | locus YDL101C, strain DUN1, active compounds read low 0.995 | locus YDL185W, strain tfp1, active compounds read low 0.969 | locus YDL192W, strain arf1, active compounds read low 0.985 | locus YDR001C, strain nth1, active compounds read low 1.01 | locus YDR069C, strain doa4, active compounds read low 1.02 | locus YDR101C, strain arx1, active compounds read low 1 | locus YDR137W, strain rgp1, active compounds read low 1.03 | locus YDR150W, strain NUM1, active compounds read low 0.99 | locus YDR159W, strain sac3, active compounds read low 1.02 | locus YDR162C, strain NBP2, active compounds read low 0.972 | locus YDR195W, strain ref2 1.04 | locus YDR297W, strain sur2, active compounds read low 1.01 | locus YDR318W, strain mcm21, active compounds read low 1 | locus YDR334W, strain swr1, active compounds read low 1.02 | locus YDR335W, strain msn5, active compounds read low 1.01 | locus YDR388W, active compounds read low 0.991 | locus YDR392W, strain spt3, active compounds read low 0.987 | locus YDR502C, strain sam2, active compounds read low 0.993 | locus YEL003W, strain gim4, active compounds read low 1.02 | locus YEL037C, strain rad23, active compounds read low 1.01 | locus YEL061C, strain CIN8 (second series), active compounds read low 1.03 | locus YEL061C, strain CIN8, active compounds read low 0.997 | locus YER015W, strain faa2, active compounds read low 1.01 | locus YER016W, strain bim1, active compounds read low 1.02 | locus YER110C, active compounds read low 0.979 | locus YER111C, strain swi4, active compounds read low 1 | locus YER155C, strain BEM2 (second series), active compounds read low 1 | locus YER155C, strain BEM2, active compounds read low 0.995 | locus YER167W, strain BCK2, active compounds read low 0.981 | locus YFR010W, strain ubp6, active compounds read low 1.02 | locus YGL078C, strain dbp3, active compounds read low 1 | locus YGL086W, strain mad1, active compounds read low 1.01 | locus YGL167C, strain pmr1, active compounds read low 1.01 | locus YGL173C, strain kem1, active compounds read low 1.04 | locus YGL227W, strain vid30, active compounds read low 1.01 | locus YGL240W, strain doc1, active compounds read low 1.04 | locus YGL248W, strain PDE1, active compounds read low 0.999 | locus YGL253W, strain hxk2, active compounds read low 1 | locus YGR078C, strain PAC10, active compounds read low 1.01 | locus YGR135W, strain pre9, active compounds read low 0.956 | locus YGR252W, strain gcn5, active compounds read low 1.04 | locus YHR013C, strain ard1, active compounds read low 1.02 | locus YHR027C, strain rpn1, active compounds read low 1.02 | locus YHR030C, strain SLT2, active compounds read low 0.985 and 1 | locus YHR079C, strain IRE1 (second series), active compounds read low 0.991 | locus YHR079C, strain IRE1, active compounds read low 0.996 | locus YHR094C, strain hxt1, active compounds read low 0.977 | locus YHR129C, strain ARP1, active compounds read low 0.988 | locus YHR142W, strain chs7, active compounds read low 0.978 | locus YHR200W, strain rpn10, active compounds read low 0.989 | locus YIL066C, strain RNR3, active compounds read low 0.994 | locus YIL073C, strain SPO22, active compounds read low 0.963 | locus YIL125W, strain kgd1, active compounds read low 1.01 | locus YIR030C, strain dcg1, active compounds read low 0.985 | locus YJL092W, strain hpr5, active compounds read low 1.02 | locus YJL095W, strain BCK1 (second series), active compounds read low 1.01 | locus YJL095W, strain BCK1, active compounds read low 1.01 and 0.997 | locus YJL115W, strain asf1, active compounds read low 1.03 | locus YJL129C, strain trk1, active compounds read low 1.03 | locus YJL134W, strain LCB3, active compounds read low 0.988 | locus YJL154C, strain vps35, active compounds read low 1.02 | locus YJL164C, strain tpk1, active compounds read low 1.02 | locus YJL166W, strain qcr8, active compounds read low 1.02 | locus YJL168C, strain set2, active compounds read low 1 | locus YJL187C, strain SWE1 (second series), active compounds read low 1 | locus YJL187C, strain SWE1, active compounds read low 1.01 | locus YJR043C, strain POL32, active compounds read low 1.02 | locus YJR066W, strain TOR1, active compounds read low 0.981
